Compounds with a hit are over-represented: about 18% of the library has one in this group of screens.
TDP1 cell noCPT: qHTS for Inhibitors of human tyrosyl-DNA phosphodiesterase 1 (TDP1): qHTS in cells in absence of CPT; Potency, µM (top dose mostly 46.2 µM), for inactives: at the highest dose activity change, negative = growth inhibition, usual class: inhibitors; 420,000 compounds, 15% hits; DT40 Tdp1-/- hTDP1 cells, no CPT, ATP luminescence, 48 h; further: potency means the concentration at half of the fitted maximal effect; nearly all actives have a fitted effect of over 55% in size
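Chicken DT40 Tdp1-/- cells stably complemented with human TDP1 were seeded at 400 cells/well with DMSO in place of 20 nM camptothecin. After compound pinning, cells grew at least 48 hr at 37 °C; viability read by CellTiter-Glo luminescence.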
Gal4-VP16 FLuc: inhibits Gal4-VP16 luciferase reporter, ROR gamma counter-screen; Drosophila S2 Gal4-VP16 UAS-luciferase, luminescence, 20 h; Potency, µM (doses to about 53.6 µM), inactives show top-dose activity, negative = inhibition, actives largely listed as inhibitors; 310,000 compounds, 3.5% hits;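 further: Gal4-VP16 expression switched on by copper sulfate through the metallothionein promoter; potency means the concentration at half of the fitted maximal effect; nearly all actives have a fitted effect of over 50% in size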
IL1B secr inh: inhibitors of inflammasome signaling (IL-1 beta secretion); THP-1 LPS/ATP IL-1B secretion, AlphaLISA, 16 h; stronger effect = lower value; activity change, % at 57.5 µM; 360,000 compounds, 4.7% hits; in the data active means activity change below about -50%; inconclusive means mostly about -30% to -49%
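THP-1 cells pretreated 1 hr with compounds (up to 57.5 uM final), then stimulated with LPS (250 ng/mL final) plus ATP (1.25 mM final); secreted IL-1B measured by AlphaLISA after 16 hr, decreased signal indicating inhibition.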
LDHA block: inhibitors of human lactate dehydrogenase A; AID 1347041; 480,000 compounds, 0.15% hits; P00338; activity change, % (values are at about 110 or 230 µM); purified LDHA, NADH/diaphorase-resazurin fluorescence; stronger effect = lower value; in the data active means activity change below about -30%; inconclusive means mostly about -25% to -30%;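 further: plate controls were DMSO wells for no effect and wells without enzyme for full effect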
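Resorufin fluorescence (ex540/em590), read at 0 and 20 min after diaphorase/resazurin addition, reports the NADH left after a 5 min room-temperature reaction of 2 nM human LDH5 with 0.06 mM NADH and 0.2 mM pyruvate.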
RORg inh: ROR gamma (mouse) transcription inhibition. Drosophila S2 Gal4-RORgamma UAS-luciferase reporter, 20 h. Potency, µM (top dose mostly 53.6 µM), for inactives: top-dose activity change, negative = inhibition, hits mostly inhibitors. 310,000 compounds, 5.4% hits. P51450; further: potency means the concentration at half of the fitted maximal effect; nearly all actives have a fitted effect of over 60% in size
Target sequence (P51450 whole entry, looked up, the tested form may be a part): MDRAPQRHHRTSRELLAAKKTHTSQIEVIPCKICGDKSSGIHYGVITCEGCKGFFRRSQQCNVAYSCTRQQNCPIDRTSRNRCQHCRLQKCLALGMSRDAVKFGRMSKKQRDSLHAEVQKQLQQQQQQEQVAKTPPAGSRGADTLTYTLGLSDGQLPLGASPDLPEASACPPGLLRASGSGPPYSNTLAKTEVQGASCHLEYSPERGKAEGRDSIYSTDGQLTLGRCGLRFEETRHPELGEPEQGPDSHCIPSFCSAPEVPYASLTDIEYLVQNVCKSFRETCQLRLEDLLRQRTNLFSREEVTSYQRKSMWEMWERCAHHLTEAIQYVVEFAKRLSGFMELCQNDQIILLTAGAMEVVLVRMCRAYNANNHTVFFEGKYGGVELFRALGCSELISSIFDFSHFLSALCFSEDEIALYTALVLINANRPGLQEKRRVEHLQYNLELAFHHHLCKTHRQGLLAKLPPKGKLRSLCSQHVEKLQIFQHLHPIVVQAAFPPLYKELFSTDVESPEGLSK
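ROR gamma transcriptional activity was tracked as Gal4-UAS luciferase output in stably transfected Drosophila Schneider cells, with compound added 1 hr before 700 uM copper sulfate induction and a 20 hr ambient-temperature incubation.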
TDP1 cell CPT: DT40-hTDP1 cell growth loss with CPT; chicken DT40 Tdp1-/-;hTDP1 cells + 20 nM CPT, ATP luminescence, 48 h; Potency, µM (series often up to 46.2 µM), for inactives: top-dose activity change, negative = growth inhibition, actives largely listed as inhibitors; 420,000 compounds, 12% hits; further: potency means the concentration at half of the fitted maximal effect; nearly all actives have a fitted effect of over 55% in size
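Cell growth measured by CellTiter-Glo luminescence after a minimum 48 h, 37 C compound exposure with 20 nM CPT in Tdp1-knockout DT40 cells stably expressing hTDP1, seeded 400/well; qHTS titration format.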
Active calls of the source: *; ? = inconclusive; nt = no result shown; [ ] = another dose, or the depositor's remark. Unless noted, the call rests on the fitted dose curve; in most records, active means well fitted curve in the direction sought with a large enough effect; inconclusive means small, poorly fitted or top-dose-only effect, or another doubt; inactive means no such curve, though single readings can be large; an effect the other way counts as inactive or inconclusive. Unless noted, on the % scale 0 is the no-effect control and ±100 the full control effect.

SMILES	TDP1 cell noCPT	Gal4-VP16 FLuc	IL1B secr inh	LDHA block	RORg inh	TDP1 cell CPT
Cc1ccc(NC(=O)Cc2ccc(Cl)cc2)cc1S(=O)(=O)N1CCCCCC1	?	nt	?	3	nt	?
Clc1ccc(SCNc2ccccc2Cl)cc1	?	1%	?	0	-26%	9.2µM*
CCOc1ccccc1NC(=O)c1cc(S(=O)(=O)NCc2ccco2)ccc1F	-82%	2%	-7	3	-24%	15µM*
CCOC(=O)c1c(CN2CCCCC2)n(C)c2cc(Br)c(O)c(CN(C)C)c12	?	-5%	-10	5	12%	18µM*
Cc1ccsc1CCNS(=O)(=O)c1ccc2c(c1)NC(=O)CC(C)S2 (stereo unspecified)	nt	nt	nt	4	nt	nt
CN(C(=O)c1cccc(NC(=O)Cc2cccc(NC(=O)C3CCN(C(=O)c4ccccc4)CC3)c2)c1)C1CCCC1	?	nt	-3	-9	nt	?
Nc1ccc2oc(=O)c3ccccc3c2c1	-21%	-9%	-77*	-4	1%	-25%
CCOC(=O)Cn1c(=O)cc(C)c2ccccc21	12µM*	-15%[10 µM]	-10	1	-9%	8.2µM*
Nc1ccc2c(c1)nnn2-c1ccccc1	-22%	-2%	-79*	7	?	-4%
Cc1c(C(=O)NC(=S)Nc2ccc(NC(=O)c3cccs3)cc2)cccc1[N+](=O)[O-]	13µM*	nt	14	-3	nt	?
CC1CCN(c2ccc(-c3nc(-c4ccccc4)no3)cc2[N+](=O)[O-])CC1	?	nt	nt	-18	nt	?
CSc1cccc(NC(=O)CC(c2ccc(F)cc2)N2Cc3ccccc3C2=O)c1 (stereo unspecified)	21µM*	nt	nt	-6	nt	23µM*
C/C(=N\Nc1nc2ccccc2nc1C)c1ccccc1O	0.092µM*	2µM*	32	-2	0.22µM*	0.13µM*
O=C(NCc1ccccc1)c1cccc2c1C(=O)c1ccc(/C=C/c3ccccc3)cc1S2(=O)=O	?	nt	13	-18	nt	?
CCc1ccc(NC(=O)OC)cc1	nt	nt	nt	1	nt	nt
Cc1nn(-c2ccccc2)c(C)c1/C=N/n1cnnc1	2%	-9%	43	-7	5%	21%
CCCOc1ccc(C(=O)c2nc3c(n2O)CCCCC3)cc1	?	20µM*	-13	12	14%	-26%
CCOC(=O)Cn1c(=NC(=O)CC)sc2c(C)cc(C)cc21	-6%	-8%	45	-14	-2%	1%
COc1ccccc1-c1nnc(SCC(=O)Nc2ccccc2F)o1	21µM*	nt	nt	-3	nt	21µM*
COc1ccc(S(=O)(=O)N2CCC(C(=O)N[C@@H](C)C(=O)NC3CCCC3)CC2)cc1	?	-3%	32	-3	-11%	16µM*
COc1ccc(C2/C=C\CN(C(=O)NC34CC5CC(CC(C5)C3)C4)CC(=O)N2Cc2ccc(F)cc2)cc1 (stereo unspecified)	?	-10%	29	-1	7%	23µM*
COc1ccc(NC(=O)C2CC(=O)n3cnnc3S2)cc1 (stereo unspecified)	4.6µM*	?	-4	-4	?	2.3µM*
CCOC(=O)[C@]12CCC=C1N(Cc1ccccc1)C(=O)[C@H](CC(=O)NCc1cccc3ccccc13)C2	?	nt	-15	-6	nt	?
N#CC1=C(N)OC2=C(C(=O)CCC2)C1c1ccc(OC(=O)c2ccccc2)cc1 (stereo unspecified)	nt	nt	nt	7	nt	nt
CC1(C)C[C@H](O)[C@]2(CO)CC[C@]3(C)C(=CCC4[C@@]5(C)CC[C@H](O)C(C)(C)C5CC[C@]43C)[C@@H]2C1 (stereo partly specified)	?	nt	18	1	nt	?
SMILES	TDP1 cell noCPT	Gal4-VP16 FLuc	IL1B secr inh	LDHA block	RORg inh	TDP1 cell CPT
CS(=O)(=O)c1ccc(Nc2nc(C(N)COCc3ccccc3)cs2)cc1 (stereo unspecified)	21µM*	nt	-3	-1	nt	21µM*
Cc1ccc(S(=O)(=O)c2nnn(CC(=O)Nc3ccccc3C)c2N)cc1	-7%	nt	nt	1	nt	15%
C#CCOCCOCCOCCNc1nc(N2CCN(C(=O)CCCCCCCCCCNC(=O)Cn3cc(C[C@@H](C)O)nn3)CC2)nc(N2CCN(C(=O)CCCCCCCCCCNC(=O)[C@@H]([C@H](C)O)n3cc(C)nn3)CC2)n1	7.3µM*	nt	8	3	nt	7.3µM*
CCC(C(=O)NCCc1ccc(SC)cc1)n1nc(C)c2sc3ccccc3c2c1=O (stereo unspecified)	23µM*	nt	nt	-3	nt	?
CNC(=O)CSc1cc(C)c2cc(C)cc(C)c2n1	nt	nt	nt	3	nt	nt
CCCCOc1[nH]c2nc(-c3ccco3)n(Cc3ccco3)c(=N)c2c1C#N	23µM*	-12%	-82*	1	-2%	?
C/C(=N\NC(=O)c1ccc(C)cc1)c1c(C)[nH]n(-c2ccccc2)c1=O	4.1µM*	1.6µM*	130	-1	1.3µM*	4.6µM*
NC(=O)c1nsc(C(=O)N(c2ccccc2)C(C(=O)NCc2ccc(F)cc2)c2ccc(O)cc2)c1N (stereo unspecified)	18µM*	-1%	-19	-8	-2%	21µM*
COC(=O)C(C(=O)OC)C(CC(=O)c1ccc(C)cc1)c1cc(OC)c(OC)c(OC)c1 (stereo unspecified)	-20%	-4%	21	-1	19%	-5%
COc1ccc(NC(=O)c2ccc3c(SCC(=O)O)c4c(nc3c2)CCCC4)cc1Cl	nt	9%	nt	nt	29%	nt
CCN(CC(=O)N1CCN(c2ccccc2)CC1)S(=O)(=O)c1ccc(C)cc1	13µM*	1%	-9	-4	-5%	?
COc1ccc(-c2cc(C(=O)N3CCC3)c3ccccc3n2)cc1	nt	nt	nt	4	nt	nt
COc1cccc(C(=O)/C(C#N)=N/Nc2cccc(-c3ccnc(C)n3)c2)c1	21µM*	?	0	-6	?	?
O=C(NCc1ccncc1)c1nc(-c2cccs2)no1	-27%	-8%	0	-5	17%	-2%
COc1ccc(C(CCN2CCCCC2)c2c(O)cc(OC)cc2OC)cc1 (stereo unspecified)	18µM*	-9%	-24	1	-15%	18µM*
COc1cccc(C#Cc2ccc3c(c2)O[C@@H](CN(C)C(=O)c2ccccn2)[C@@H](C)CN([C@H](C)CO)S3(=O)=O)c1	?	nt	-4	9	nt	?
C#CCOC(=O)CCC(=O)NCCCCCCCCCCCC	nt	nt	nt	0	nt	nt
CC(C)(C)OC(=O)N1CCC(CC2CC(c3ccc(Cl)cc3)=NO2)(C(=O)NCC2CCCCC2)CC1 (stereo unspecified)	16µM*	-9%	-10	-9	42%	23µM*
CC(C)[C@H](CN1CCC[C@H]1CN1C(N)=NC[C@H]1C(C)C)N1C[C@@H](Cc2ccccc2)N(CCCC2CCCC2)C1=N	?	nt	-60*	1	nt	?
Cc1cc(C(=O)CSc2ccccc2Br)c(C)[nH]1	nt	nt	nt	0	nt	nt
Cc1cc(C(=O)N(C)C2CCS(=O)(=O)C2)c2ccccc2n1 (stereo unspecified)	nt	nt	nt	2	nt	nt
Cc1ccc(-c2nc3sc(CCNC(=O)c4ccc(Br)o4)c(C)n3n2)cc1	29µM*	nt	nt	2	nt	?
Cc1ccc(-c2nnn(CCC(=O)Nc3sc4c(c3C#N)CCCC4)n2)cc1	nt	nt	nt	9	nt	nt
CCOc1ccccc1CNc1nnnn1C	-19%	-2%	7	1	-11%	?
O=C(Nc1ccc2nc(-c3ccccn3)c(-c3ccccn3)nc2c1)N1CCCC1	?	nt	nt	7	nt	?
COCCCN1C(=O)C(CC(=O)NCc2cccc3ccccc23)CC(C(=O)N2CCCCCC2)=C1C (stereo unspecified)	12%	nt	nt	nt	nt	-6%

Screening results: PubChem BioAssay, National Center for Advancing Translational Sciences (NCATS)
